# According to PubChem BioAssay:
# Values without a mark were called inactive.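 Rule for the calls: active = compounds killing one labelled cell type while sparing the other, by normalised counts and ratio limits, not self-fluorescent; inactive = the rest.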
# Assay: EMT-state selective cytotoxicity in co-culture – imaging, PC-3E GFP, TEM4-18 mCherry, primary screen (AID 1345086);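 note: normalised mesenchymal count divided by normalised epithelial count so high means epithelial killing; cells exposed to compound for 72 h before imaging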
# Conditions: PC-3E GFP / TEM4-18 mCherry co-culture, imaging cell counts; at 1 µM; actives lie on both sides; counts scaled to control wells, 1 = unselective
row,SMILES,red/green cell ratio (normalised)
1,O=C1O[C@H](C(O)CO)C(O)=C1O (stereo partly drawn),1.21
2,CC1=C(C(=O)O)N2C(=O)[C@@H](NC(=O)C(N)c3ccc(O)cc3)[C@H]2SC1 (stereo partly drawn),1.2
3,C=C1CC[C@H](O)C/C1=C/C=C1\CCCC2(C)C1CCC2C(C)CCCC(C)C (stereo partly drawn),1.03
4,CC(=O)c1cc2ccccc2oc1=O,0.84
5,CCc1cc(Cl)c(OC)c(C(=O)NCC2CCCN2CC)c1O (stereo not drawn),0.67
6,OC[C@H]1OC([S-])[C@H](O)[C@@H](O)[C@@H]1O.[Au+] (stereo partly drawn),0.82
7,CC(C)(O/N=C(\C(=O)N[C@@H]1C(=O)N2C(C(=O)[O-])=C(C[n+]3ccccc3)CSC12)c1csc(N)n1)C(=O)O (stereo partly drawn),0.74
8,C[C@H]1O[C@@H](O[C@H]2[C@@H](O)C[C@H](O[C@H]3[C@@H](O)C[C@H](O[C@H]4CC[C@]5(C)C6CC[C@]7(C)[C@@H](C8=CC(=O)OC8)CC[C@]7(O)C6CC[C@@H]5C4)O[C@@H]3C)O[C@@H]2C)C[C@H](O)[C@@H]1O (stereo partly drawn),0.46
